Test results: PubChem BioAssay (Tox21)
Records with an inconclusive call do not appear. Activity calls are given as the source filed them. Calls follow the shape of the dose curve; as a rule, active = well fitted activation curve with a large enough effect in the signal ratio in the repeat runs (not every such curve was filed as active); inconclusive = weak or mixed curves; inactive = flat fitted curve, though single readings scatter; the % refers to the signal ratio.

Experiment: qHTS assay to identify small molecule agonists of the hypoxia (HIF-1) signaling pathway (AID 1224846)
Settings: HRE-bla ME-180 cells, beta-lactamase ratio, 17 h; series mostly up to 76.8 µM
Text: U.S. Tox21 Program National Center for Advancing Translational Sciences [NCATS] NIH Chemical Genomics Center [NCGC] U.S. Environmental Protection Agency [EPA] National Institutes of Environmental Health Sciences [NIEHS] National Toxicology Program [NTP] U.S. Food and Drug Administration [FDA] Tox21 Assay Overview: Hypoxia-inducible factor-1 (HIF-1) is the major hypoxia-regulated transcription factor that controls cellular responses to low oxygen concentration. HIF-1 is composed of two subunits: hypoxia responsive HIF-1-alpha and constitutively expressed HIF-1-beta, which is also known as aryl hydrocarbon receptor nuclear translocator. During hypoxic conditions, HIF-1-alpha heterodimerizes with HIF-1-beta and translocates into the nucleus where the HIF-1 complex binds to the hypoxia-response element (HRE) and activates expression of target genes such as VEGF (vascular endothelial growth factor). The HIF-1 pathway is essential to normal growth and development, and is involved in the pathophysiology of cancer, inflammation, and ischemia. Using a beta-lactamase reporter-gene under control of the hypoxia response element, a cell-based assay [CellSensor(TM) HRE-bla ME-180 from Life Technologies, Carlsbad, CA] was used to measure hypoxia-induced signaling. Tox21 10K library compounds were measured for their ability to induce the reporter gene activity.
Tox21 Assay Protocol Summary: HRE-bla ME-180 cells were dispensed at 2,000 cells per well in 6 uL of assay medium containing 0.5% dialyzed FBS into black wall/clear-bottom 1536-well plates using a Multidrop Combi (Thermo Scientific, Waltham, MA) dispenser. After the assay plates were incubated at 37C and 5% CO2 for 5 hrs, 23 nL of compounds dissolved in DMSO, positive controls or DMSO only was transferred to each well of the assay plate using a Pintool station (Kalypsys, San Diego, CA). The assay plates were incubated at 37C and 5% CO2 for 17 hrs. One uL of LiveBLAzerTM B/G FRET substrate (CCF4-AM) (Life Technologies) was added to each well using a Flying Reagent Dispenser (Aurora Discovery, San Diego, CA).

Compound	outcome
C/C=C1\[C@H]2C=C(C)C[C@]1(N)c1ccc(=O)[nH]c1C2	inactive
Cc1ccc2ccccc2c1[N+](=O)[O-]	inactive
O=c1c2ccccc2oc2ccccc12	inactive
COc1ccc(/C=C/S(=O)(=O)NC(=O)c2ccc(C)cc2Cl)cc1	inactive
Nc1ccc(C(=O)Oc2ccccc2)c(O)c1	inactive
Nc1ccccc1Nc1ccccc1	inactive
CNc1ccccc1	inactive
O=C(OCCCCCOC(=O)c1ccccc1)c1ccccc1	inactive
CCCCCCCCCC(C)C=O (stereo not given)	inactive
CC(C)C[C@H](NC(=O)[C@H](Cc1ccccc1)NC(=O)c1cnccn1)B(O)O	inactive
O=Cc1ccc([N+](=O)[O-])cc1	inactive
O=C1OC(=O)C2CC=CCC12 (stereo not given)	inactive
O=[N+]([O-])c1ccccc1CCO	inactive
CCC1=C(C)CN(C(=O)NCCc2ccc(S(=O)(=O)NC(=O)NC3CCC(C)CC3)cc2)C1=O (stereo not given)	inactive
C[C@H](CN1CCCC1)C(=O)c1ccc(C(F)(F)F)cc1	inactive
CCOC(=O)CC(O)(CC(=O)OCC)C(=O)OCC	inactive
CCCCC(CC)COCCC#N (stereo not given)	inactive
CCc1ccc(C(=O)C(C)CN2CCCCC2)cc1 (stereo not given)	inactive
COC(=O)/C=C/C(C)=C\C=C\C(C)=C\C=C\C=C(C)\C=C\C=C(C)\C=C\C(=O)O	inactive
S=c1[nH][nH]c(=S)s1	inactive

Compound	outcome
CC1(C)CC(O)CC(C)(C)N1[O]	inactive
CCC(C(=O)O)c1ccc(N2Cc3ccccc3C2=O)cc1 (stereo not given)	inactive
CC(CC(C#N)(c1ccccc1)C(C)C)N(C)C (stereo not given)	inactive
CC(C)C/C=C(\C=O)c1ccccc1	inactive
O=C(O)c1ccccc1-n1cc(C(=O)O)c(=O)c2cc(Nc3c(F)cc(F)cc3Cl)c(Cl)cc21	inactive
Cc1cc(N)n(-c2ccccc2)n1	inactive
CC(CCl)OC(C)CCl (stereo not given)	inactive
C(/C=C/C=C/Nc1ccccc1)=Nc1ccccc1	inactive
CCCCCCCCCCCCN1CCOCC1	inactive
COc1ccc(/C=C/c2cc(OC)cc(=O)o2)cc1	inactive
O=C(O)c1ccccc1[N+](=O)[O-]	inactive
CC(=O)c1cccnc1	inactive
CCCc1nc(C)c2c(=O)[nH]c(-c3cc(S(=O)(=O)N4CCN(CC)CC4)ccc3OCC)nn12	inactive
CCC(C)C1N=C(C)C(C)S1 (stereo not given)	inactive
Cc1nc(C)c(C)nc1C	inactive
CC(Cc1ccccc1)(NC(=O)CN)c1ccccc1 (stereo not given)	inactive
FC(F)(Cl)C(F)(Cl)Cl	inactive
C=CC(C)CCC=C(C)C (stereo not given)	inactive
CC(=O)CC/C=C(\C)CC/C=C(\C)CC/C=C(\C)CCC=C(C)C	inactive
CC(C)CC(C)(C)C	inactive
